Experimental data from the supplement of paper PMC10849652.
The full data set covers some 8,800 targets. This sample favours those with a hit. About 0.5% of all pairs of compound and target were hits.

Experiments:
Assay in all cases: log2 fold change, soluble protein after heating vs DMSO (PISA); higher = thermal stabilisation; K562 lysate, 10 uM; active = over 0.2 and 3.5 SD of the protein, either way, in both replicates (recomputed)
ibrutinib = compound: C=CC(=O)N1CCC[C@@H](n2nc(-c3ccc(Oc4ccccc4)cc3)c3c(N)ncnc32)C1 [ibrutinib]
Method in brief: (§1)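 To prepare the extract, K562 pellets were dounce-homogenised in PBS pH 7.4 with 1 mM MgCl2, giving crude material at 1 mg/mL protein. This was treated with 10 μM compound for 30 min, then heated in aliquots for 3 min over 48°C-58°C before pooling and addition of NP-40 to 0.5% at 4°C. Centrifugation at 21,000xg for 90 min left soluble protein in the supernatant, which TMTpro 16plex LC-MS/MS quantified with equalised channel sums. Results are log-two fold changes in thermal stability compared with solvent controls, from duplicates.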

[1] = compound: CC(=O)c1cnc2ccc(-c3cc(Cl)c(O)c(Cl)c3)nc2c1N[C@H]1CC[C@H](CN(C)C)CC1
Method in brief: as §1

ralimetinib = compound: CC(C)(C)Cn1c(N)nc2ccc(-c3[nH]c(C(C)(C)C)nc3-c3ccc(F)cc3)nc21 [ralimetinib]
Method in brief: as §1

[2] = compound: CC(C)(O)CC(=O)NCCn1ccc2ncnc(Nc3ccc(Oc4cccc(C(F)(F)F)c4)c(Cl)c3)c21
Method in brief: as §1

[3] = compound: CC(C)C1=C2N=C(C=C(N2N=C1)NCC3=CC=CC=C3)NCCCCCCN
Method in brief: as §1

[4] = compound: CC1=C(C(CC(=O)N1)C2=CC=C(C=C2)C(F)(F)F)C(=O)NC3=C(C=C4C(=C3)C=NN4)F
Method in brief: as §1

[5] = compound: CC1=C(C2=C(C=C1)C(=O)C3=CC=CC=C3N2CCCN)C
Method in brief: as §1

[6] = compound: CC1=C(C=C(C=C1)NC(=O)C2=CC(=CC=C2)C(C)(C)C#N)NC3=CC4=C(C=C3)N=CN(C4=O)C
Method in brief: as §1

[7] = compound: CC1=C(C=C(C=C1)NC(=O)C2=CC(=CC=C2)N(C)C)NC(=O)C3=CC=C(C=C3)O
Method in brief: as §1

[8] = compound: CC1=CC=C(C=C1)SC2=C3C=C(SC3=CN=C2)C(=O)N
Method in brief: as §1

vemurafenib = compound: CCCS(=O)(=O)Nc1ccc(F)c(C(=O)c2c[nH]c3ncc(-c4ccc(Cl)cc4)cc23)c1F [vemurafenib]
Method in brief: as §1

[9] = compound: CCCS(=O)(=O)Nc1ccc(F)c(C(=O)c2c[nH]c3ncc(Cl)cc23)c1F
Method in brief: as §1

barasertib = compound: CCN(CCCOc1ccc2c(Nc3cc(CC(=O)Nc4cccc(F)c4)[nH]n3)ncnc2c1)CCOP(=O)(O)O [barasertib]
Method in brief: as §1

[10] = compound: CC[C@@H]1C(=O)N(C)c2cnc(Nc3ccc(C(=O)NC4CCN(C)CC4)cc3OC)nc2N1C1CCCC1
Method in brief: as §1

volasertib = compound: CC[C@@H]1C(=O)N(C)c2cnc(Nc3ccc(C(=O)N[C@H]4CC[C@H](N5CCN(CC6CC6)CC5)CC4)cc3OC)nc2N1C(C)C [volasertib]
Method in brief: as §1

[11] = compound: CCn1c(C(=O)N(C2CC2)C2CC2)cc2c3c(ncn3C)c(Nc3cc(C)n(C)n3)nc21
Method in brief: as §1

[12] = compound: CCn1cc(-c2ccnc3[nH]c(-c4cccc(CN(C)C)c4)cc23)c(-c2ccc(NC(=O)N(C)C)cc2)n1
Method in brief: as §1

[13] = compound: CN1CCC(CNc2ccc3ncc(-c4cccc(OC(F)(F)F)c4)n3n2)CC1
Method in brief: as §1

saracatinib = compound: CN1CCN(CCOc2cc(OC3CCOCC3)c3c(Nc4c(Cl)ccc5c4OCO5)ncnc3c2)CC1 [saracatinib]
Method in brief: as §1

sotrastaurin = compound: CN1CCN(c2nc(C3=C(c4c[nH]c5ccccc45)C(=O)NC3=O)c3ccccc3n2)CC1 [sotrastaurin]
Method in brief: as §1

Measured: log2 fold change

KLC2 (UniProt Q9H0B6)
UniProt Q9H0B6, sequence (Q9H0B6 whole entry, looked up): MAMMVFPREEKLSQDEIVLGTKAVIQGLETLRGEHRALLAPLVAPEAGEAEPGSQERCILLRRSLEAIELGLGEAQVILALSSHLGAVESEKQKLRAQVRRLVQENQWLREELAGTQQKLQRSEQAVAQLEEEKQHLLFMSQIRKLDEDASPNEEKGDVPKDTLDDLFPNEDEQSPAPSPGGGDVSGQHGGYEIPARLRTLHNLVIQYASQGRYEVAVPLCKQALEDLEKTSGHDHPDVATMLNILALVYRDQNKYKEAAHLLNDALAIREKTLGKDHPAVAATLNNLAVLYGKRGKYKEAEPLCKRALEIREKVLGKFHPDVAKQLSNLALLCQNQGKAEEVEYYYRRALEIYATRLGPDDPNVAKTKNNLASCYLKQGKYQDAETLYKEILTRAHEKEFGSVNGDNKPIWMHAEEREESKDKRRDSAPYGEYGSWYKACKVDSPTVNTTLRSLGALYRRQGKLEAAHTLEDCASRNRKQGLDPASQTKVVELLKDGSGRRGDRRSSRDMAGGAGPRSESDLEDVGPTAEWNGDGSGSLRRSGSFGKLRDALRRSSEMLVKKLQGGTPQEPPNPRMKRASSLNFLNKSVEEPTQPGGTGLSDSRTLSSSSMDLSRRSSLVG
inactive: ibrutinib 0.021 | [1] 0.01 | ralimetinib 0.003 | [2] 0.008 | [3] -0.001 | [4] -0.045 | [5] -0.036 | [6] 0.012 | [7] 0.016 | [8] -0.012 | vemurafenib 0.066 | [9] 0.042 | barasertib 0.042 | [10] -0.043 | volasertib -0.074 | [11] -0.009 | [12] -0.015 | [13] -0.069 | saracatinib 0.008 | sotrastaurin -0.016

LARP4B (UniProt Q92615)
UniProt Q92615, sequence (Q92615 whole entry, looked up): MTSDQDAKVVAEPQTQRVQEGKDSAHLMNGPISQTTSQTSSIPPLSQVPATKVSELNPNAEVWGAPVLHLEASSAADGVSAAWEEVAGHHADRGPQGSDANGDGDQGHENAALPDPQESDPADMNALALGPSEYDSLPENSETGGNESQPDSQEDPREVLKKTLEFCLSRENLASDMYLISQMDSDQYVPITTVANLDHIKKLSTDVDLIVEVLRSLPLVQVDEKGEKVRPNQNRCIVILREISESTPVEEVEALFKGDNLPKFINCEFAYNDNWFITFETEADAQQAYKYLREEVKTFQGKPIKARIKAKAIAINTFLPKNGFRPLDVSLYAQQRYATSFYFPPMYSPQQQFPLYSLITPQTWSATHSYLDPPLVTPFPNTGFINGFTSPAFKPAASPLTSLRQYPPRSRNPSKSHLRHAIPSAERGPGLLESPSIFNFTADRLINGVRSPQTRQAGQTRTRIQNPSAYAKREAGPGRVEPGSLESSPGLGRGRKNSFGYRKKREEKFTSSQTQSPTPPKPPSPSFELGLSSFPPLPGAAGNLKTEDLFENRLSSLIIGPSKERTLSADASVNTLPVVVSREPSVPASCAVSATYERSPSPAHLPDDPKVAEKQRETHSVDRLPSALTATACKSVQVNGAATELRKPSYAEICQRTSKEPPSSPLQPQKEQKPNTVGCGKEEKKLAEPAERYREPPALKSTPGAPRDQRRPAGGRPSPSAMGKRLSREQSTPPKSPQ
inactive: ibrutinib 0 | [1] 0.005 | ralimetinib 0.055 | [2] 0.069 | [3] -0.02 | [4] -0.006 | [5] 0.03 | [6] -0.094 | [7] 0.037 | [8] 0.014 | vemurafenib -0.014 | [9] 0.011 | barasertib -0.033 | [10] -0.029 | volasertib -0.042 | [11] 0.08 | [12] -0.116 | [13] 0.038 | saracatinib 0.011 | sotrastaurin -0.019

LAP3 (UniProt P28838)
UniProt P28838, sequence (P28838 whole entry, looked up): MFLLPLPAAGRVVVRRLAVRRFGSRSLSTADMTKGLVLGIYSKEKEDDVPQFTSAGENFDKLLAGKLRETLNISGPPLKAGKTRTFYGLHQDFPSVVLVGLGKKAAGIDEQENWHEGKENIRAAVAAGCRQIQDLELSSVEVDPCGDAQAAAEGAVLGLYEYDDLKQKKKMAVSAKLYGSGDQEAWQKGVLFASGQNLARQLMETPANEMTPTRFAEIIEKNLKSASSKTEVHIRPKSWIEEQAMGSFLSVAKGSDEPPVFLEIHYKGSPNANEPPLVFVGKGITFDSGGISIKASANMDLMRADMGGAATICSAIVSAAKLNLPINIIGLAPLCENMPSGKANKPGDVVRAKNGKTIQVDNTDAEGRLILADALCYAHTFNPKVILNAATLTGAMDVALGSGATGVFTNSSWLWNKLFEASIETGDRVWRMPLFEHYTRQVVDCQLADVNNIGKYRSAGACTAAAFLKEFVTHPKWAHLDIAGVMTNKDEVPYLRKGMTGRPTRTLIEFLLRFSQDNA
inactive: ibrutinib 0.043 | [1] -0.03 | ralimetinib -0.05 | [2] -0.103 | [3] 0 | [4] -0.024 | [5] -0.042 | [6] 0.117 | [7] -0.009 | [8] -0.018 | vemurafenib 0.107 | [9] 0.024 | barasertib -0.002 | [10] 0.195 | volasertib 0.054 | [11] -0.095 | saracatinib 0.082 | sotrastaurin 0.042
active: [12] -0.495 | [13] 0.36

MRPL46 (UniProt Q9H2W6)
inactive: ibrutinib -0.101 | [1] 0.018 | ralimetinib 0.048 | [2] 0.026 | [3] -0.064 | [4] -0.002 | [5] 0.005 | [6] -0.002 | [7] 0.026 | [8] 0.021 | vemurafenib 0.058 | [9] -0.001 | barasertib -0.015 | [10] 0.115 | volasertib 0.044 | [11] 0.064 | [13] -0.029 | saracatinib 0.024 | sotrastaurin 0.032
active: [12] 0.523

MRPL10 isoform 2 (UniProt Q7Z7H8)
inactive: ibrutinib -0.062 | [1] -0.013 | ralimetinib 0.047 | [2] -0.019 | [3] -0.04 | [4] -0.029 | [5] -0.005 | [6] 0.025 | [7] 0.053 | [8] 0.042 | vemurafenib 0.027 | [9] 0.033 | barasertib 0.132 | [10] 0.03 | volasertib -0.037 | [11] -0.063 | [12] 0.075 | [13] -0.032 | saracatinib -0.005 | sotrastaurin 0.068

KIF2C (UniProt Q99661)
UniProt Q99661, sequence (Q99661 whole entry, looked up): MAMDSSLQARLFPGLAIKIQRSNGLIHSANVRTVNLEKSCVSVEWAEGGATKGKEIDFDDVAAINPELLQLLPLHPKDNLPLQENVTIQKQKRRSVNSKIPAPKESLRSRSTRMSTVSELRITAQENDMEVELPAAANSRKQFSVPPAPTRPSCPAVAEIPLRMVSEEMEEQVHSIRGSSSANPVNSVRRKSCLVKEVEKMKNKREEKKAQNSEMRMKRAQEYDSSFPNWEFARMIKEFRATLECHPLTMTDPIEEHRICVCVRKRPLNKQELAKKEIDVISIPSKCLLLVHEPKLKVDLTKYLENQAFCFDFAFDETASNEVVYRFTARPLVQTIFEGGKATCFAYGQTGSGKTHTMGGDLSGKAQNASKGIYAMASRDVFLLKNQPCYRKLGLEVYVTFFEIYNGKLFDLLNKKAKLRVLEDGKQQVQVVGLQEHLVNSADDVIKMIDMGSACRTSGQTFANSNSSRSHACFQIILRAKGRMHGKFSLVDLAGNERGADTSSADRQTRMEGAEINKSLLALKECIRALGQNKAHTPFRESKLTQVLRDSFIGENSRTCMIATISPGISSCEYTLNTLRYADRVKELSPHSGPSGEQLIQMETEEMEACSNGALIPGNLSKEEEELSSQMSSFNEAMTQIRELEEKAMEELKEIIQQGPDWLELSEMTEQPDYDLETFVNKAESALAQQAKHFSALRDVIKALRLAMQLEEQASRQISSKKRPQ
inactive: ibrutinib 0.004 | [1] 0.014 | ralimetinib 0.048 | [2] 0.025 | [3] -0.014 | [4] -0.005 | [5] -0.004 | [6] 0.004 | [7] 0.039 | [8] 0.016 | vemurafenib 0.01 | [9] 0.004 | barasertib 0.008 | [10] -0.058 | volasertib -0.023 | [11] 0.016 | [12] 0.006 | [13] -0.015 | saracatinib -0.015 | sotrastaurin 0.02

MORC3 (UniProt Q14149)
UniProt Q14149, sequence (Q14149 whole entry, looked up): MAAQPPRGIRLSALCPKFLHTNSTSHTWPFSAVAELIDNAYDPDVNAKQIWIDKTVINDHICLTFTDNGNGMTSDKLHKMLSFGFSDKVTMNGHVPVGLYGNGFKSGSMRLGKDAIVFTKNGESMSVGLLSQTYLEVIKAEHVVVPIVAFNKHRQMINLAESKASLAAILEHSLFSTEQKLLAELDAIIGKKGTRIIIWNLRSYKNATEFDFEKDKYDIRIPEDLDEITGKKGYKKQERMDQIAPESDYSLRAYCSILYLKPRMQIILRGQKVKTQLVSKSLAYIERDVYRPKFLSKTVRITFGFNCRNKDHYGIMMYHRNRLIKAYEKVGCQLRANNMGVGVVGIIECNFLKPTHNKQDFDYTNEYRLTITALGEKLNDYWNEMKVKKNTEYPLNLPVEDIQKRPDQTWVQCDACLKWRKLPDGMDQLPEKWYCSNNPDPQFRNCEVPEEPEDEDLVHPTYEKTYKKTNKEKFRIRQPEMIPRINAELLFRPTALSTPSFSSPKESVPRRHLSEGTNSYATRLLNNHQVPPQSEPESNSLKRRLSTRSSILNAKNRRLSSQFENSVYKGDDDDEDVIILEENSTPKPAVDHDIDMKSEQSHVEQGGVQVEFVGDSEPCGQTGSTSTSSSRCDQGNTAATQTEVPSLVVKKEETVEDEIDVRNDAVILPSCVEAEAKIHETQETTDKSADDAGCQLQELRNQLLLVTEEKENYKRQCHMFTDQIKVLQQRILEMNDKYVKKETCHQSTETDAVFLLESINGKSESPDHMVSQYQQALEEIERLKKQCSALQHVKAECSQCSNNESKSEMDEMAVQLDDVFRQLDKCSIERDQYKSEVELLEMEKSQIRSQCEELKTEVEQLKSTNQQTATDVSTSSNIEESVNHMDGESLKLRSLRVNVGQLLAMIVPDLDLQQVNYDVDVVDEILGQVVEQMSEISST
inactive: ibrutinib 0.004 | [1] -0.023 | ralimetinib 0.021 | [2] 0.013 | [3] -0.007 | [4] 0.007 | [5] -0.032 | [6] -0.021 | [7] 0.021 | [8] -0.027 | vemurafenib 0.025 | [9] 0.01 | barasertib 0.019 | [10] -0.03 | volasertib -0.077 | [11] 0.007 | [12] -0.007 | [13] -0.055 | saracatinib 0.004 | sotrastaurin 0.006

MPP1 (UniProt Q00013)
UniProt Q00013, sequence (Q00013 whole entry, looked up): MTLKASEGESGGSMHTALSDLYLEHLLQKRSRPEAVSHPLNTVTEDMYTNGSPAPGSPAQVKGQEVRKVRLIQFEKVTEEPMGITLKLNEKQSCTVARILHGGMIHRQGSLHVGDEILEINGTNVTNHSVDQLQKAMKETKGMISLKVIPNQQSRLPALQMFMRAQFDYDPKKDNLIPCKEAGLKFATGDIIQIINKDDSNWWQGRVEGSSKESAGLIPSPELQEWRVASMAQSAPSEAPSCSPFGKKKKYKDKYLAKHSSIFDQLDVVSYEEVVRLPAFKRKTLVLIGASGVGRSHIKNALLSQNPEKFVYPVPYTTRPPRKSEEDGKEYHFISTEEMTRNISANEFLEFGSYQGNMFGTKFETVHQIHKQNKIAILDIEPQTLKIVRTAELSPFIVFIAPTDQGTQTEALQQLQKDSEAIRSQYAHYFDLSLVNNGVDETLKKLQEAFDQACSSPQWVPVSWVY
inactive: ibrutinib 0.035 | [1] 0.011 | ralimetinib -0.01 | [2] -0.002 | [3] 0.02 | [4] -0.019 | [5] 0.018 | [6] 0.022 | [7] 0.012 | [8] -0.004 | vemurafenib 0.014 | [9] -0.005 | barasertib -0.014 | [10] 0.001 | volasertib -0.029 | [11] -0.011 | [12] -0.008 | [13] -0.034 | saracatinib -0.001 | sotrastaurin -0.007
